PubChem BioAssay (NCATS)
Several values for one entry are separate records, joined by “and”; a condition that tells them apart may be missing. Equal values may be shown once. Records with an inconclusive call do not appear. A number with no mark means an inactive call. Activity calls are given as the source filed them. Unless noted, calls follow the shape of the dose curve; as a rule, active = well fitted curve in the direction sought with a large enough effect in the repeat runs; inconclusive = weak or mixed curves; inactive = no such curve, though single readings can be large; an effect the other way counts as inactive or inconclusive. Peptide text beside a SMILES is read from it.

Target: Calcium and integrin-binding protein 1 (Homo sapiens) (UniProt Q99828)
Test: Primary qHTS for Identification of Calcium Integrin Binding Protein 1 (CIB1) Competitor (AID 1508620; active = well fitted curve in the direction sought with a large enough effect; an effect the other way counts as inactive or inconclusive;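 also: GST tagged CIB1 binding a fluorescein labelled alphaIIb integrin peptide tracer; top concentration of the series differs between compounds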)
Details: CIB1-GST / FITC-alphaIIb peptide fluorescence polarization; series mostly up to 57.7 µM; activity change, negative = inhibition: at the top concentration
In short: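 CIB1-GST (1 uM final) and compound incubated 15 min at room temperature before adding FITC-alphaIIb peptide tracer (100 nM final). Competition for binding read by fluorescence polarization (ex 480, em 540) after another 15 min at room temperature.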
% is scaled to controls: 0 for no effect and ±100 for the full control effect.

Sequence of Calcium and integrin-binding protein 1 (Homo sapiens) (Q99828 whole entry, looked up): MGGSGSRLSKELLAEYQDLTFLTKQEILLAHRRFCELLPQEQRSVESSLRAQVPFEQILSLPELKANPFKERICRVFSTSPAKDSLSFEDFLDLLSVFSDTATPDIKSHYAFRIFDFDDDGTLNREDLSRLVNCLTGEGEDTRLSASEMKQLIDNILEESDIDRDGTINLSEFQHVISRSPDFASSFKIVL

SMILES | Potency | activity change, negative = inhibition
CNc1nc(Nc2cnn([C@H]3CCN(C4COC4)C[C@@H]3F)c2Cl)ncc1C(F)(F)F | inactive | –
C#Cc1cnc2[nH]c(=O)n(C(CC)CC)c2n1 | – | 1.47% [at 114 µM]
O=C(NC[C@H](O)CN1CCc2ccccc2C1)c1cc(NC2COC2)ncn1 | inactive | –
COCCN(C)Cc1ccc2nc3sc(C(=O)N(C)C4CCCCC4)cn3c2c1 | – | 1.34% [at 114 µM]
COc1cc2c(Nc3ccc(Cl)c(Cl)c3F)ncnc2cc1OCC1C[C@@H]2CN(C)C[C@@H]2C1 (some centres not stated) | inactive | –
c1ccc(C(OC2CCN(CCCc3nn[nH]n3)CC2)c2ccccc2)cc1 | – | -6.05% [at 114 µM]
O=C(C1CC1)N1CC[C@@H](Cc2n[nH]c(=O)n2-c2ccc(-c3ccc4occc4c3)cc2)C1 | inactive | –

Tested on: not listed separately
Test: Primary qHTS for small molecule stabilizers of the endoplasmic reticulum resident proteome: Secreted ER Calcium Modulated Protein (SERCaMP) assay (AID 1508630; active = well fitted curve in the direction sought with a large enough effect; an effect the other way counts as inactive or inconclusive)
Details: SH-SY5Y GLuc-SERCaMP (Gaussia luciferase released on ER calcium loss) secretion, thapsigargin, luminescence; series mostly up to 38.4 µM; activity change, negative = inhibition: at the top concentration
In short: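 The SH-SY5Y reporter protocol was run at 3 concentrations up to 38.3 uM (primary) or 11 concentrations (follow-up): 16 h compound, 100 nM thapsigargin for 4 h, then extracellular luciferase luminescence.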

SMILES | activity change, negative = inhibition
CCCCC/C=C\C/C=C\CCCCCCCC(=O)O | -23.8% [at 3.88 µM]
CC(C)N=c1cc2n(-c3ccc(Cl)cc3)c3ccccc3nc-2cc1Nc1ccc(Cl)cc1 | -14.6%
CCOC(=O)C1=CC2(CC)CCCN3CCc4c(n1c1ccccc41)C32 (configuration not stated) | -7.51%
O=C(O)CC/C=C\CC[C@H]1[C@@H](N2CCCCC2)[C@@H](O)C[C@@H]1OCc1ccc(-c2ccccc2)cc1 | -1.92%
Cc1cc(/C=C/c2ccc3cc(N(C)C)ccc3[n+]2C)c(C)n1-c1ccccc1 | 83.6%
CC(=O)N[C@@H](CC(=O)O)C(=O)N[C@@H](CCC(=O)O)C(=O)O (Ac-Asp-Glu-OH) | -11.1%
CC1=C(/C=C/C(C)=C/C=C/C(C)=C/CO)C(C)(C)CCC1 | -2.28%

Target: Cytochrome P450 2D6 (Homo sapiens) (UniProt P10635)
Test: Cytochrome P450 family 2 subfamily D member 6 (CYP2D6) small molecule antagonists: luciferase biochemical (cell-free) qHTS assay (AID 1645840); also: nearly all actives have a fitted effect of over 55% in size; also: potency is read from the fitted curve at half-maximal effect
Details: P450-Glo CYP2D6 enzyme, luciferin luminescence, 1 h; series mostly up to 57.4 µM; activity change, negative = inhibition: at the top concentration
In short: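 P450-Glo CYP2D6 system: proluciferin substrate converted by enzyme to luciferin, read by luminescence proportional to activity. Enzyme-substrate mix with compound 10 min at room temperature, then NADPH regeneration 1 h before detection reagent.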

Sequence of Cytochrome P450 2D6 (Homo sapiens) (P10635 whole entry, looked up): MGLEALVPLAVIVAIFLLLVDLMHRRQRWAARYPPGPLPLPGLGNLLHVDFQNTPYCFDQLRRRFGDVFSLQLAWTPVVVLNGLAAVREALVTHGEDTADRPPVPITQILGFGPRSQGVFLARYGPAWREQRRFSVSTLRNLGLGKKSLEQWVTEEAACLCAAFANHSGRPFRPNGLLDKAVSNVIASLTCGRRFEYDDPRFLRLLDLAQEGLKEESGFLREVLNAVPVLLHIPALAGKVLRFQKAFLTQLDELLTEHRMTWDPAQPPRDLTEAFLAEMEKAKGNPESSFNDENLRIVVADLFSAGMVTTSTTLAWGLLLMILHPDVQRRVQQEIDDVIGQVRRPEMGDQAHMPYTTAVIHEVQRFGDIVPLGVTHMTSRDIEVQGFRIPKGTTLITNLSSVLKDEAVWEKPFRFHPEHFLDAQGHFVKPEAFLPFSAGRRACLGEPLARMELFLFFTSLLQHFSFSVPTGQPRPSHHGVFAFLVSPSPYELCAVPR

SMILES | Potency | activity change, negative = inhibition
Clc1cc(Cl)c(OCC#CI)cc1Cl | 0.674 µM (active) | –
C=C1CC[C@@H]2[C@](C)(CO)[C@H](O)CC[C@@]2(C)[C@@H]1C/C=C1/C(=O)OC[C@H]1O | inactive | –
O=C(O)c1cc(=O)c2c3nc4ccccc4oc-3cc(=O)c2[nH]1 | 1.9 µM (active) | –
CNc1nc(Nc2cnn([C@H]3CCN(C4COC4)C[C@@H]3F)c2Cl)ncc1C(F)(F)F | – | 5.94%
CNC1CCN(C(Cc2cccc(-c3ccncc3)c2)C(=O)c2sc3c(F)ccc(F)c3c2Cl)CC1 (configuration not stated) | 0.19 µM (active) | –
O=C(O)c1n[nH]c2c1C[C@H]1C[C@@H]21 | – | 8.02%
N#Cc1ccc2[nH]c(O)c(-c3ccc(CN4CCOCC4)cn3)c2c1 | 12 µM (active) and 6.74 µM (active) | –
CC(C)N=c1cc2n(-c3ccc(Cl)cc3)c3ccccc3nc-2cc1Nc1ccc(Cl)cc1 | 1.34 µM (active) | –
C[C@@H]1[C@H](O)[C@@H](C)/C=C/C=C\C=C\C=C\C=C\C=C\C=C\[C@H](O[C@@H]2O[C@H](C)[C@@H](O)[C@H](N)[C@@H]2O)C[C@@H]2O[C@](O)(C[C@@H](O)C[C@@H](O)[C@H](O)CC[C@@H](O)C[C@@H](O)CC(=O)O[C@H]1C)C[C@H](O)[C@H]2C(=O)O (stereo in doubt) | – | -12.4%
COCCN(C)Cc1ccc2nc3sc(C(=O)N(C)C4CCCCC4)cn3c2c1 | – | 4.28%
Cc1cn2c(N)c(Cl)cc(C(=O)NCC3CCN(CC(C)C)CC3)c2n1 | 4.77 µM (active) | –
CCCCN(CCCC)C(=O)CN1C[C@H](c2ccc3c(c2)OCO3)[C@@H](C(=O)O)[C@@H]1c1ccc(OC)cc1 | 19 µM (active) | –
Cc1c(C)c2c(c(C)c1O)CC[C@@](C)(CCC[C@H](C)CCC[C@H](C)CCCC(C)C)O2 | – | 8.66%
Nc1c(N=Nc2ccc(-c3ccc(N=Nc4cc(S(=O)(=O)O)c5ccccc5c4N)cc3)cc2)cc(S(=O)(=O)O)c2ccccc12 | 7.56 µM (active) | –
CN1CCC(c2c[nH]c3ccc(NC(=O)c4ccc(F)cc4)cc23)CC1 | 16.9 µM (active) | –
CCCCCCCC(=O)O | – | 5.43%
COc1cc2c(Nc3ccc(Cl)c(Cl)c3F)ncnc2cc1OCC1C[C@@H]2CN(C)C[C@@H]2C1 (some centres not stated) | 16.9 µM (active) | –
NC(=O)c1ncn(C2OC(CO)C(O)C2O)n1 (configuration not stated) | – | -18.6%
CCCCC(C)(O)C/C=C/[C@H]1[C@H](O)CC(=O)[C@@H]1CCCCCCC(=O)OC (some centres not stated) | 10.7 µM (active) | –
CO[C@@H](Cc1ccc(OCCc2nc(-c3ccccc3)oc2C)c2ccsc12)C(=O)O | – | -23.1%
C[C@H](CCC(=O)O)[C@H]1CC[C@H]2[C@@H]3[C@H](O)C[C@@H]4C[C@H](O)CC[C@]4(C)[C@H]3CC[C@]12C | – | 3.36%
c1ccc(C(OC2CCN(CCCc3nn[nH]n3)CC2)c2ccccc2)cc1 | 6.01 µM (active) | –
Nc1nc(N)c2nc(CNc3ccc(C(=O)N[C@@H](CCC(=O)O)C(=O)O)cc3)cnc2n1 | – | -3.21%
